Data on 40 compounds can be found in PubChem BioAssay (NCI).

This is part of a sample that, as a whole, favours compounds with a hit. Of some 83,000 tested, about 20% had one in any assay.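 Percent growth is the endpoint: 0 to 100 indicates growth inhibition (40 means 60% inhibition), 0 means no net growth, and negative values indicate cell death.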 A number with no mark means an inactive call. Active and inactive are the calls of the source.

The subject of the assay is NCI-H322M lung. The assay is described as follows: NCI-60 one-dose screen, 48 h (100 = growth as untreated, 0 = no growth, -100 = all killed). The conditions noted are these: 10 µM unless noted. On the procedure:
Growth inhibition of the NCI-H322M human Non-Small Cell Lung tumor cell line is measured as a screen for anti-cancer activity. Cells are grown in 96 well plates and exposed to the test compound for 48 hours. Compounds are tested at a single concentration, which is 10^-5 M for most compounds. The reported endpoint is percent growth (GI% or GIPRCNT), where numbers from 0 - 100% represent growth inhibition, and numbers from -100% - 0 represent cell death. For example, a value of 40 represents 60% growth inhibition. A value of 0 means no net growth occurred over the course of the experiment. A value of -40 indicates 40% of cells at the beginning of the experiment died by the end of the experiment. A value of -100 means all cells are dead at the end of the experiment.
NCI-60 Human Tumor Cell Lines Screen was performed using the standard one-dose NCI protocol, which is described in more detail at https://dtp.cancer.gov/discovery_development/nci-60/default.htm.
Compounds with GIPRCNT values below 10 were considered active. Activity score was based on GIPRCNT using the following formula: […]
Score is 0 for GIPRCNT values of 100 or above, 50 for GIPRCNT values of 0, and 100 for GIPRCNT values of -100.
Consider `O=C(Nc1cccc(Cl)c1)Oc1c(Br)c(Br)c(Br)c(Br)c1Br`, for which the growth is 107%. To `COc1ccc(-c2nc(N=Nc3c(O)[nH]c4ccccc34)nc(N3CCOCC3)c2C#N)cc1` belongs 77.1%; to `Clc1nc(Cl)c2ncn(CC3(Cn4cnc5c(Cl)nc(Cl)nc54)COC3)c2n1`, -100% (active). To `COc1ccc(/C=C2\COc3ccc(-c4ccccc4)cc3C2=O)cc1O` belongs 66.7%; to `COc1cc(C2CC(c3cccc(Nc4ccncc4)c3)=NN2c2ccccc2)cc(OC)c1OC` (stereo not given), 80.1%. To `CC(=O)O[C@]1(C(C)=O)CC[C@H]2[C@@H]3C=C(Cl)C4=CC(=O)CC[C@]4(C)[C@H]3CC[C@@]21C` belongs 106%.

`NC(=S)N/N=C(/c1ccccc1)c1ccccc1N`: the growth was 91.8%. On to `O=C1Nc2c(ccc(Cl)c2Cl)/C1=C/c1ccccn1`, for which the growth is 93.4%. Regarding `N/C(=N\N=C\c1cc2ccccc2[nH]1)N/N=C/c1cc2ccccc2[nH]1`, the growth was 100%.

Turning to `O=C(CN1CCOCC1)Nc1ccc2ncnc(Nc3ccc(Oc4cccc(C(F)(F)F)c4)c(Cl)c3)c2c1`, the growth is 16.6%.

As for `COc1ccc(/C=N/C2=C(C#N)C(c3ccccc3[N+](=O)[O-])c3ccc4ccccc4c3O2)cc1` (stereo not given), the growth is 90.6%. On to `CCCCCN1C=C/C(=C\C(=O)N(C)c2ccc(Br)cc2)c2ccccc21`, for which the growth is 98.8%.

As to `O=C1Nc2c(ccc(Cl)c2Cl)/C1=C/c1ccc(F)cc1`, the growth is 93.9%. To `CCCCCCCCN1C(=O)/C(=c2\sc3n(c2=O)C2C(NN=3)N(CC)C(=O)N2CC)c2ccccc21` (stereo not given) belongs 83%.

Take `COc1cc(NCC(C)(O)CN(CC(C)C)CC(C)C)c2nc(C)ccc2c1` (stereo not given): the growth is 89.3%. To `FCc1nc2nc(Cl)c(Cl)nc2[nH]1` belongs 113%. Turning to `CC(=O)OCC(=O)C1(O)C(C)CC2C3C=C(C)C4=Cc5c(cnn5-c5ccccc5)CC4(C)C3C(O)CC21C` (stereo not given), the growth was 57.9%. To `NC(=S)N/N=C(\c1ccc(Cl)cc1)C1CC1` belongs 88%; to `Cc1nccc2c3ccc(OCc4cn(-c5ccc(Cl)cc5)nn4)cc3n(CCCc3ccccc3)c12`, 50%. To `C=C(C)[C@@H]1CC[C@]2(CO)CC[C@]3(C)[C@H](CC[C@@H]4[C@@]5(C)CCCNC(C)(C)[C@@H]5CC[C@]43C)[C@@H]12` belongs 69.8%; to `COc1ccc(C(O)c2cc3c(N)c(C(=O)Nc4ccc(Cl)cc4)sc3nc2C)cc1` (stereo not given), 44.6%; to `Cc1ccc2[nH]c(=O)cc(-n3nncc3COc3ccc(C=O)cc3)c2c1`, 103%. To `COc1ccc(Cn2nc3c(c2-c2cc(OC)c(OC)c(OC)c2)-c2oncc2CC3)cc1` belongs 99%; to `COc1ccc(OC)c(/C=C/[C@H]2O[C@@H](C)[C@H](O)[C@@H]2O)c1`, 97.5%; to `CN(Cc1ccccc1)c1nc(Cl)c(C2CC(c3ccc(Cl)cc3)=Cc3[nH][nH]c(=O)c32)s1` (stereo not given), 110%. With `Cc1cccc(C)c1-c1cc(Cc2ccc(Cl)cc2)c(=O)[nH]n1`, the growth was 111%. To `COc1ccc(-c2nc(N/N=C/c3c[nH]c4ccccc34)nc(N3CCOCC3)c2C#N)cc1` belongs 94.1%.

For `CCCc1cc2c(cc1Br)OCO2`, the growth is 108%. To `Cn1c(COC(=O)N2CCCCC2)nc2c(N3CCOCC3)nc(-c3ccccc3)nc21` belongs 37.4%; to `CC1(C)CC[C@]2(C(=O)NCC#CCN3CCOCC3)CC[C@]3(C)C(=CC[C@@H]4[C@@]5(C)Cc6c([nH]c7ccccc67)C(C)(C)[C@@H]5CC[C@]43C)[C@@H]2C1`, 96.1%; to `C=C1C(=O)O[C@H]2[C@H]1CC/C(CNC(=O)/C=C/c1ccc(Br)cc1)=C\CC[C@@]1(C)O[C@@H]21`, 39.6%. To `Nc1ncc(C#Cc2cncc(NC(=O)c3cccc(C(F)(F)F)c3)c2)c2cccnc12` belongs 81%; to `COc1c(Cl)cc(Cl)c2ccc(C=C3C(=O)N(C)C(=O)N(C)C3=O)nc12`, 106%; to `COC(=O)CCCCCCCCC1(C)C=CC(C(C)O)=CC1` (stereo not given), 109%. To `CCCNC(=O)Oc1ccc(/C(=C(\C)c2ccccc2)c2ccc(OCCN3CCCCC3)cc2)cc1` belongs 83.3%. Regarding `CCOC(=O)C1=C(C)NC(C)=C(C(=O)OCC)C1c1cc(Br)c(O)c(OC)c1`, the growth was 55.3%. To `O=C(CSc1nc2sc3c(c2c(=O)n1Cc1ccccc1)CCCC3)N1CCN(c2ccccc2)CC1` belongs 89.4%; to `CCOC(=O)N1CCc2c(sc3nc4nc[nH]n4c(=O)c23)C1`, 109%. To `CC(=O)c1c(C)[nH]c(-c2nc3ccc(N4CCN(C)CC4)cc3[nH]2)c1-c1ccccc1` belongs 41.6%. To `COc1ccc2c(c1)c(CC(=O)NCCOCCOCC(=O)Nc1ccc(OC)c(C(N)=O)c1O)c(C)n2C(=O)c1ccc(Cl)cc1` belongs 92.7%.
